The list is not random: actives were taken first. Their share in the collection is about 22%.
Pf growth 96h – inhibits malaria parasite growth, 96 h. 320,000 tested, 6.9% active. P. falciparum luciferase reporter growth, 96 h. Potency, µM (highest dose often 28.7 µM), for the others: at the highest dose activity change, negative = inhibition, most hits filed as inhibitors; further: potency means the concentration at half of the fitted maximal effect; on the % scale 0 is the no-effect control and ±100 the full control effect
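Luminescence readout: decreased luciferase signal marks inhibited growth of reporter-expressing P. falciparum in infected red cells (2% hematocrit, 0.05% parasitemia final), exposed to compound two generations (96 h, 37 C, 5% CO2).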
CHX counter – counter-screen for Shiga toxin inhibitors: cycloheximide protein synthesis inhibition. cell reporter, cycloheximide protein synthesis inhibition counterscreen. max response, %. 300,000 tested, 12% active; in the data active means max response mostly above about 13%, no sharp cut-off; inactive means mostly below about 14%; further: read at 38.3 µM for the half of the compounds with a filed dose; 0% is about no effect
Shiga inhibitor – Shiga toxin inhibition; 290,000 tested, 9.2% active; AID 2315; inhibition, % at 38.7 µM; Vero cells, Shiga toxin protein synthesis inhibition reporter; in the data active means inhibition mostly above about 28%, no sharp cut-off; inactive means mostly below about 43%; further: 0% is about no effect
LmPK inh – inhibitors of Leishmania mexicana pyruvate kinase; Potency, µM (doses to about 57.5 µM), without a hit: at the highest dose activity change, negative = inhibition, actives largely listed as inhibitors; AID 1721; purified LmPK, Kinase-Glo ATP luminescence, 1 h; Q27686; 290,000 tested, 0.37% active; further: potency means the concentration at half of the fitted maximal effect; on the % scale 0 is the no-effect control and ±100 the full control effect
Target sequence (Q27686 whole entry, looked up): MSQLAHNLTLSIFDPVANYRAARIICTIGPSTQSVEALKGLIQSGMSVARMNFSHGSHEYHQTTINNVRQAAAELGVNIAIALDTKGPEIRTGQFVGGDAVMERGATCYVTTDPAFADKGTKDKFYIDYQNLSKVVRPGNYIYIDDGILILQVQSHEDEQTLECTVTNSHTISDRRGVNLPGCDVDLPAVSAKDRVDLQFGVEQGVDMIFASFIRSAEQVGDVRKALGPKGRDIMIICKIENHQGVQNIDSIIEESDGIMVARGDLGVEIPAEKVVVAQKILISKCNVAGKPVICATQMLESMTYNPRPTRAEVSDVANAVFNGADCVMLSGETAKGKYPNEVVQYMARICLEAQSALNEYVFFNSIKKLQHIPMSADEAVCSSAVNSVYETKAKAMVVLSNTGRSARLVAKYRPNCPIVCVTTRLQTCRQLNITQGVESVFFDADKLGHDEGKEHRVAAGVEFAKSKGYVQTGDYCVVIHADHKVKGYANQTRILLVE
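0.1 nM LmPK, 0.5 mM PEP, 0.1 mM ADP; 50 mM imidazole pH 7.2, 7 mM MgCl2, 50 mM KCl; 1 h RT. Kinase-Glo luminescence readout, normalized to no-enzyme (full inhibition) and uninhibited wells.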
Pf growth 48h – inhibits P. falciparum growth in the first generation, 48 h. Potency, µM (titrated, usually from 28.7 µM), inactives show top-dose activity change, negative = inhibition, usual class: inhibitors. P. falciparum luciferase growth in erythrocytes, 48 h. 310,000 tested, 5.9% active; further: potency means the concentration at half of the fitted maximal effect; on the % scale 0 is the no-effect control and ±100 the full control effect
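Luciferase-expressing parasites in RBCs, 2% Hct / 0.1% parasitemia final; RPMI 1640 + 0.5% Albumax; 37 C, 5% CO2, one generation; luminescence read-out, lower signal = inhibition.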
Starred values were filed as active, the others as inactive; u = inconclusive; x = no result shown; + = active, no number; [ ] = another dose, or the depositor's remark. Unless noted, the call rests on the fitted dose curve; in most records, active means well fitted inhibition curve with a large enough effect; inconclusive means small, poorly fitted or top-dose-only effect, or another doubt; inactive means no such curve, though single readings can be large or run the other way.

SMILES	Pf growth 96h	CHX counter	Shiga inhibitor	LmPK inh	Pf growth 48h
Cc1cccc(NC(=S)NNC(=O)c2csc(C(C)C)c2)c1	116%	42*	42*	-7%	128%
Nc1nc(Nc2cccc(Cl)c2)n[nH]1	u	5	26	4%	1%
CCN(CC(=O)Nc1cc(S(=O)(=O)N2CCCCC2)ccc1Cl)Cc1ccccc1	10µM*	x	x	x	10µM*
Cc1ccc(S(=O)(=O)CCC(=O)Nc2nc(C(C)(C)C)cs2)cc1	30%	1	5	9%	6%
COCC(=O)N1CCC(Oc2ccc(C(=O)N(C)CCCC3CCCC3)cc2)CC1	-25%	22*	23	5%	31%
O=C(CCC(=O)N1CCN(Cc2ccc(F)cc2)CC1)Nc1nnc(C(F)(F)F)s1	37%	-5	-3	-6%	-3%
Cn1cc(/C=C/c2cc[n+](C)cc2)c2cc(Cl)ccc21	0.17µM*	0	-12	-2%	0.66µM*
CS(=O)(=O)c1ccc(CNC(=O)C2(C(F)(F)F)CC(CCCO)CCCO2)cc1 (configuration not stated)	x	1	21	x	x
COc1ccc(Cc2c3cc(OC)c(OC)cc3cc[n+]2C)cc1OC	8.3µM*	-6	-5	6%	u
O=C(N/N=C/c1ccc(OCC(=O)N2CCCC2)cc1)C(=O)NC1CC1	3%	-2	-5	-1%	15%
Cc1ccc(N2CCN(C(=S)Nc3ccc(Cl)cc3)CC2)cc1	16%	0	13	7%	32%
CCC(=O)NC(=S)Nc1ccc(NC(=O)c2ccco2)c(OC)c1	35%	10	+	-2%	-6%
O=[N+]([O-])c1ccc(-n2nncc2-c2ccc(Cl)cc2)cc1	x	1	-16	-1%	-7%
Cc1ccc(/C=C2\Sc3ccccc3C2=O)s1	-3%	14*	34*	11µM*	u
COc1cc(/C=C/C(=O)O)cc(S(=O)(=O)N(CC(C)C)CC(C)C)c1OC	30%	-2	4	1%	-16%
O=C(COC(=O)C1CCC1)NCCc1ccc(Cl)cc1Cl	u	4	-13	-8%	-9%
CCCC12CN3CCN(CC(C3)/C1=N\NC(=O)c1ccc(F)cc1)C2	24%	5	-12	-4%	42%
CC1(NC(=O)CSc2nnc(-c3c[nH]c4ccccc34)n2C2CC2)CCS(=O)(=O)C1 (configuration not stated)	u	x	x	x	-26%
O=C(COc1ccc2ccccc2c1)N1c2ccccc2Sc2ccccc21	13µM*	7	4	1%	u
CS(=O)(=O)N(CC(=O)N1CCN(c2cccc(Cl)c2)CC1)C1CCCCC1	x	-3	-2	5%	-14%
COc1ccc(N=C2C(=Nc3ccc(OC)cc3)N(c3ccc(OC)cc3)C(=S)N2C(=O)c2ccc(OC)cc2)cc1	25%	14*	42*	-3%	u
C=CCNC(=S)NNC(=O)c1csc(CC)c1	40%	8	19	1%	47%
CC(=O)Nc1ccc(O)c(-c2nc3ccccc3s2)c1	163%	49*	131*	3%[11.5 µM]	142%
C#CCOCCOCCOCCNc1nc(N2CCN(C(=O)CCCCCCCCCCNC(=O)Cn3cc(C[C@@H](C)O)nn3)CC2)nc(N2CCN(C(=O)CCCCCCCCCCNC(=O)[C@H](CCCCN)n3cc(C[C@@H](C)CC)nn3)CC2)n1	0.47µM*	x	x	x	0.33µM*
Cc1ccc(CSc2nnc([C@@H]3CCCN3C(=O)OC(C)(C)C)o2)cc1	u	-3	26	1%	u
SMILES	Pf growth 96h	CHX counter	Shiga inhibitor	LmPK inh	Pf growth 48h
COc1cc(-c2nc(-c3ccccc3)c(-c3cc([N+](=O)[O-])ccc3C)[nH]2)cc(OC)c1OC	u	4	-4	0%	2.6µM*
CCOC(=O)c1nnc2cc(C)nn2c1C	2%	0	-1	-2%	11%
O=[N+]([O-])c1ccc(-c2nc3ccc([N+](=O)[O-])cc3[nH]2)cc1	u	40*	96	3%	u
COc1ccc(OCCCc2c(C)n[nH]c2C)cc1	9.3µM*	5	8	4%	x
CCCCCCCCCCCCSCCOCCO	-21%	13	22	x	-13%
CC(C)(C)NC(=O)C(c1ccncc1)N(C(=O)Cn1nnc(-c2ccc(F)cc2)n1)c1cccc(F)c1 (configuration not stated)	0%	29*	56	1%	u
C/C=C/C1=Cc2ccccc2C(CC(=O)OC)N1C(=O)OC (configuration not stated)	x	x	x	-1%[11.5 µM]	x
C/C=C/C(=O)OCC(=O)Nc1cc(-c2cc(C)c(C)cc2C)nn1-c1ccccc1	u	-1	2	3%	-21%
CCCC(=O)C1C(=O)CC(C)(C)C(c2cc(C)no2)C1=O (configuration not stated)	0.12µM*	-5	-3	2%	7%
Cc1cc2nc(CCN(Cc3cccnc3)C(=S)Nc3ccc(F)cc3)[nH]c2cc1C	u	-2	-14	6%	u
O=C(c1ccccc1Br)N(Cc1ccccc1)c1ccccc1	-5%	-4	4	-2%	u
CN(CC(=O)Nc1ccc(Cl)cc1)C(=O)CNC(=O)c1ccc(Br)o1	31%	x	x	x	-11%
Cn1cc(/C=C/C(=O)N2CCCC(C(=O)c3cccc(C(F)(F)F)c3)C2)cn1 (configuration not stated)	4.1µM*	-2	2	2%	5%
COc1ccc(-c2csc(NC(=O)c3ccc(S(C)(=O)=O)cc3)n2)cc1	47%	33*	72*	1%	-2%
CN1CCN(c2ccc(S(C)(=O)=O)cc2[N+](=O)[O-])CC1	12µM*	-2	2	-8%	6%
Cc1ccc2c(C)c(C(=O)N3CCN(Cc4ccc5c(c4)OCO5)CC3)oc2c1C	u	32*	75*	7%	u
CCCCNC(=S)NNC(=O)c1csc(CC)c1	163%	9	34*	6%	156%
